Laboratory results taken from PubChem BioAssay (NCI).
The panel holds about 79,000 compounds, 15% with a hit somewhere; the sample as a whole holds those more often. The source made the active and inactive calls. Cut-off read from the data, not from the text of the source: active = growth inhibition above about 70%; inactive = the rest.

Assays:
[1] = NCI Yeast Anticancer Drug Screen. Data for the rad52 strain (AID 147);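 note: 0% = growth of vehicle-treated control cultures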; conditions: S. cerevisiae rad52 mutant growth inhibition, hits give high values
Procedure, shortened: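 Yeast strain carrying a DNA damage repair alteration was exposed to test compounds. Growth inhibition was measured relative to vehicle-treated controls.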

[2] = NCI Yeast Anticancer Drug Screen. Data for the wt1 strain (AID 149);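 note: 0% = growth of vehicle-treated wt1 cultures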; conditions: S. cerevisiae wt1 strain (SPY 50644) growth inhibition, hits give high values
Procedure, shortened: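 Growth inhibition read against vehicle controls after compound exposure of the wt1 yeast strain.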

[3] = NCI Yeast Anticancer Drug Screen. Data for the rad50EPP+ strain (AID 151);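 note: 0% = growth of vehicle-treated control cultures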; conditions: S. cerevisiae rad50 mutant strain, hits give high values
Procedure, shortened: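 Yeast strain carrying rad50 alteration (rad50EPP+) exposed to compounds; growth inhibition measured relative to vehicle-treated controls.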

[4] = NCI Yeast Anticancer Drug Screen. Data for the mgt1 strain (AID 153); conditions: S. cerevisiae mgt1 mutant growth inhibition, hits give high values
Procedure, shortened: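 Yeast mgt1 strain (DNA repair/cell-cycle alteration panel) exposed to compounds; growth inhibition measured relative to vehicle-treated controls.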

[5] = NCI Yeast Anticancer Drug Screen. Data for the rad50 strain (AID 155);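 note: 0% = growth of vehicle-only cultures of the same strain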; conditions: S. cerevisiae rad50 strain growth inhibition, hits give high values
Procedure, shortened: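 Readout: growth inhibition relative to vehicle-treated cultures. Compound exposure was carried out in a genetically defined yeast strain deficient in DNA damage repair.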

[6] = NCI Yeast Anticancer Drug Screen. Data for the mec2-1 strain (AID 157); conditions: S. cerevisiae mec2-1 strain, hits give high values
Procedure, shortened: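 mec2-1 yeast strain, carrying an alteration in DNA damage repair or cell cycle control, was exposed to compounds; growth inhibition was measured relative to vehicle-treated controls.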

[7] = NCI Yeast Anticancer Drug Screen. Data for the rad14 strain (AID 159);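 note: 0% = growth of vehicle-treated control cultures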; conditions: S. cerevisiae rad14 strain growth inhibition, hits give high values
Procedure, shortened: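 Growth inhibition vs vehicle controls; genetically altered yeast strain (DNA damage repair defect) treated with test compounds.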

[8] = NCI Yeast Anticancer Drug Screen. Data for the sgs1 mgt1 strain (AID 161);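 note: 0% = growth of cultures given vehicle only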; conditions: S. cerevisiae sgs1 mgt1 strain, hits give high values
Procedure, shortened: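 Growth of a repair-deficient yeast mutant was monitored after compound treatment and expressed as inhibition relative to vehicle-treated cultures.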

[9] = NCI Yeast Anticancer Drug Screen. Data for the CLN2oe strain (AID 163);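 note: 0% = growth of vehicle-only control cultures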; conditions: S. cerevisiae CLN2oe strain, hits give high values
Procedure, shortened: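 Yeast cells carrying a defined cell-cycle control alteration were exposed to test compounds. Growth inhibition was scored against vehicle-treated control cultures.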

[10] = NCI Yeast Anticancer Drug Screen. Data for the cln2 rad14 strain (AID 165);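 note: 0% = growth equal to vehicle treated cultures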; conditions: S. cerevisiae cln2 rad14 strain, hits give high values
Procedure, shortened: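 Yeast carrying cln2 and rad14 alterations (cell cycle control and DNA damage repair) were exposed to compounds. Growth inhibition was measured against vehicle-treated controls.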

[11] = NCI Yeast Anticancer Drug Screen. Data for the bub3 strain (AID 167); conditions: S. cerevisiae bub3 mutant strain, hits give high values
Procedure, shortened: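 Readout: yeast growth inhibition, expressed relative to vehicle-only wells. The test organism is a mutant strain from a panel with lesions in DNA repair or checkpoint genes.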

[12] = NCI Yeast Anticancer Drug Screen. Data for the mlh1 strain (AID 171);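 note: 0% = growth of vehicle-treated control cultures of the same strain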; conditions: S. cerevisiae mlh1 strain growth inhibition, hits give high values
Procedure, shortened: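 Yeast carrying a defined genetic alteration in DNA damage repair or cell cycle control were exposed to test compounds. Growth inhibition was measured relative to vehicle-treated controls.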

[13] = NCI Yeast Anticancer Drug Screen. Data for the sgs1 strain (AID 173);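 note: 0% = growth of vehicle-only control cultures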; conditions: S. cerevisiae sgs1 mutant, hits give high values
Procedure, shortened: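 Yeast mutant strains carrying defined defects in DNA damage repair or cell cycle control were exposed to test compounds. Growth inhibition was scored against vehicle-treated controls.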

[14] = NCI Yeast Anticancer Drug Screen. Data for the mlh1 rad18 strain (AID 175); conditions: S. cerevisiae mlh1 rad18 strain growth inhibition, hits give high values
Procedure, shortened: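 Growth inhibition of the yeast strain was measured after compound exposure and expressed relative to vehicle-treated controls. The strain carries defined defects in DNA damage repair.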

[15] = NCI Yeast Anticancer Drug Screen. Data for the rad18 strain (AID 177); conditions: S. cerevisiae rad18 mutant growth inhibition, hits give high values
Procedure, shortened: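 Yeast carrying a defined DNA damage repair alteration were exposed to compounds. Growth inhibition was expressed relative to vehicle-treated controls.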

[16] = at 5.0 µM (retest, dose inferred, filed as 0.5)
[17] = at 50.0 µM (retest, dose inferred, filed as 5.0)

Measured: growth inhibition

CCN(CC)CC(O)c1ccc2ccc3ccccc3c2c1 (stereo not drawn)
inactive: [1]; at 1.2 µM 3% | [1]; at 3.7 µM 7% | [1]; at 11.0 µM 14% | [1]; at 33.0 µM 14% | [1]; at 100.0 µM 46% | [2]; at 1.2 µM 4% | [2]; at 3.7 µM 10% | [2]; at 11.0 µM 18% | [2]; at 33.0 µM 16% | [2]; at 100.0 µM 19% | [3]; at 1.2 µM -1% | [3]; at 3.7 µM 1% | [3]; at 11.0 µM 2% | [3]; at 33.0 µM -1% | [3]; at 100.0 µM -11% | [4]; at 1.2 µM 2% | [4]; at 3.7 µM 4% | [4]; at 11.0 µM 6% | [4]; at 33.0 µM 21% | [4]; at 100.0 µM 59% | [5]; at 1.2 µM 6% | [5]; at 3.7 µM 10% | [5]; [16] -1% | [5]; at 11.0 µM 15% | [5]; at 33.0 µM 10% | [5]; [17] 52% | [5]; at 100.0 µM 39% | [6]; at 1.2 µM 3% | [6]; at 3.7 µM 7% | [6]; [16] 15% | [6]; at 11.0 µM 11% | [6]; at 33.0 µM 15% | [6]; [17] 20% | [6]; at 50.0 µM 37.4% | [6]; at 100.0 µM 33% | [7]; at 1.2 µM 7% | [7]; at 3.7 µM 23% | [7]; at 11.0 µM 35% | [7]; at 33.0 µM 28% | [8]; [16] 16% | [8]; [17] 7% | [8]; at 50.0 µM 42.7% | [9]; at 1.2 µM 0% | [9]; at 3.7 µM 5% | [9]; at 11.0 µM 15% | [9]; at 33.0 µM 35% | [9]; at 100.0 µM 57% | [10]; [16] -22% | [10]; [17] -22% | [10]; at 50.0 µM 32% | [11]; at 1.2 µM 1% | [11]; at 3.7 µM 4% | [11]; [16] 10% | [11]; at 11.0 µM -20% | [11]; at 33.0 µM 43% | [11]; at 50.0 µM 65.2% | [11]; at 100.0 µM 45% | [12]; at 1.2 µM 8% | [12]; at 3.7 µM 8% | [12]; at 11.0 µM 16% | [12]; at 33.0 µM 16% | [12]; at 100.0 µM 40% | [13]; at 1.2 µM 8% | [13]; at 3.7 µM 17% | [13]; at 11.0 µM 34% | [13]; at 33.0 µM 48% | [13]; at 100.0 µM 64% | [14]; [16] 3% | [14]; [17] 19% | [14]; at 50.0 µM 51.1% | [15]; at 1.2 µM 17% | [15]; at 3.7 µM 22% | [15]; at 11.0 µM 27% | [15]; at 33.0 µM 38% | [15]; at 100.0 µM 59%
active: [5]; at 50.0 µM 70.9% | [7]; at 100.0 µM 70% | [11]; [17] 71%
